# C diff growth: C. difficile growth inhibitors, primary screen, HTS. Clostridium difficile clinical isolate growth, OD600, 24 h; active compounds read low. growth activity, negative = inhibition, % at 16 µg/mL (by protocol). 0.25% of 86,000 active;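 active = mean growth activity at or below -80% and every replicate also at or below -80%; inconclusive = mean at or below -80% but some replicate above -80%; inactive = mean growth activity above -80%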;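 also: 0% = DMSO wells and -100% = levofloxacin 16 µg/mL wells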
# Pf Dd2 growth: P. falciparum Dd2 growth inhibitors, primary screen, SYBR Green fluorescence, single dose replicates; 72 h; active compounds read low; activity change, % at 10 µM; 2.3% of 94,000 active; AID 1159554, 2015; in the data active = activity change below about -80%; inconclusive = no clear call, values can overlap the other calls
# T cruzi growth-1: T. cruzi intracellular proliferation inhibitors, primary screen, cell-based, beta-gal Tulahuen parasites, NIH3T3 host, luminescence; T. cruzi beta-gal in NIH3T3, GalScreen luminescence, 90 h; inhibition, % at 8.34 µM; 5.9% of 77,000 active; AID 624255, 2012;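 active = mean inhibition above about 93%, with at least 55% of replicates each passing it, limit read from the data, passing the limit was not always enough; inconclusive = only one of those two conditions holds; inactive = neither condition holds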
# T cruzi growth-2: T. cruzi intracellular proliferation inhibitors, confirmation, cell-based, NIH3T3 host, beta-gal parasite, luminescence, cherry-pick | 72% of 5,600 active | shares compounds with T cruzi growth-1 | T. cruzi beta-gal in NIH3T3, GalScreen luminescence, 90 h | inhibition, % at 8.35 µM;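 active = mean replicate inhibition above about 95% and at least 55% of replicates individually reaching it, limit read from the data; inconclusive = only one of the two criteria is met; inactive = neither criterion is met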
# T cruzi growth-3: inhibitors of intracellular T. cruzi replication, confirmation, NIH3T3 host cells, beta-gal parasites, cherry-pick, set 2. T. cruzi beta-gal in NIH3T3, GalScreen luminescence, 90 h. shares compounds with T cruzi growth-1. 21% of 5,600 active. inhibition, % at 2.09 µM. AID 651740, 2012;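 active = mean inhibition above about 95%, with at least 55% of replicates also reaching it, limit read from the data; inconclusive = meets just one of the two conditions; inactive = meets neither condition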;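 also: plate controls were neutral control median for no effect and positive control median for full effect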
# 3T3 cytotox: cytotoxicity in mouse NIH/3T3 fibroblasts, confirmation, cytotoxicity control for T. cruzi proliferation inhibitor project, cell-based, cherry-pick, single point. NIH/3T3 viability, CellTiter-Glo ATP luminescence, 90 h. cytotoxicity (signal decrease), % at 8.35 µM. shares compounds with T cruzi growth-1. 14% of 5,600 active;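 active = mean signal decrease across replicates above about 35% based on untreated-well scatter, with enough replicates individually passing, limit read from the data; inconclusive = no rule stated though some were filed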;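 also: 0% = median of neutral control wells and 100% = median of positive control wells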
# NIH3T3 tox 2: NIH/3T3 fibroblast cytotoxicity, confirmation, cytotoxicity control, cell-based, cherry-pick, single point, set 2. AID 651744, 2012. NIH/3T3 viability, CellTiter-Glo ATP luminescence, 90 h. inhibition, % at 24.9 µM. shares compounds with T cruzi growth-1. 56% of 5,600 active;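 active = mean loss of cell viability signal at or above a set limit, and enough replicates individually reaching it; inconclusive = meets only the mean limit or only the replicate share; inactive = meets neither condition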;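 also: 0% = median of neutral control wells and 100% = median of positive control wells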
# An asterisk follows results filed as active; ? = inconclusive; nt = no result shown. The list is not random: actives were taken first. Their share in the collection is about 6.7%.
SMILES,C diff growth,Pf Dd2 growth,T cruzi growth-1,T cruzi growth-2,T cruzi growth-3,3T3 cytotox,NIH3T3 tox 2
C[C@@H]1CCCCO[C@H](CN(C)CC2CCCCC2)[C@H](C)CN([C@@H](C)CO)C(=O)c2cc(NC(=O)Nc3ccc(C(F)(F)F)cc3)ccc2O1,-102.7*,-87.2*,?,96.9*,109.6*,120.7*,104.4*
CC(C)NC(=O)N(C)C[C@H]1OCCCC[C@@H](C)Oc2ccc(NS(=O)(=O)c3ccc(Cl)cc3)cc2C(=O)N([C@@H](C)CO)C[C@@H]1C,-5.5,nt,-9.4,nt,nt,nt,nt
N#Cc1ccc(-c2ccc3c(c2)[C@H]2[C@H](CCN2Cc2cncnc2)[C@H](CO)N3)cc1,-9.9,-57.4,65.5,nt,nt,nt,nt
C[C@H](CO)N1C[C@H](C)[C@H](CN(C)Cc2ccccc2)Oc2cc(C#CC(C)(C)O)ccc2S1(=O)=O,-4.8,-16.0,59.5,nt,nt,nt,nt
C[C@@H]1CN([C@@H](C)CO)S(=O)(=O)c2ccc(-c3ccc(C#N)cc3)cc2O[C@@H]1CN(C)CC1CC1,-3.4,-77.0,-38.0,nt,nt,nt,nt
CO[C@@H](CN(C)S(=O)(=O)c1ccc(F)cc1)[C@@H](C)CN(Cc1ccccc1Cl)[C@H](C)CO,nt,-39.3,107.2*,72.1,-4.6,-2.6,?
CCC(=O)N1CC[C@@H]2[C@H]1c1cc(-c3ccccc3F)ccc1N(C)[C@H]2CO,-2.6,28.3,91.5,nt,nt,nt,nt
C/C=C/c1ccc([C@H]2[C@@H](CO)N(C(=O)Nc3ccccc3F)[C@H]2C#N)cc1,-1.7,-2.3,105.3*,87.2,56.4,10.2,48.1*
COc1ccc(-c2ccc3c(c2)O[C@H](CN(C)C(=O)Nc2ccccc2F)[C@H](C)CN([C@@H](C)CO)S3(=O)=O)cc1,-8.1,-22.1,95.9*,105.1*,62.8,19.4,72.0*
COc1ccc(NC(=O)Nc2ccc3c(c2)C(=O)N([C@H](C)CO)C[C@H](C)[C@H](CN(C)C(=O)Nc2ccc4c(c2)OCO4)OCCCC[C@H](C)O3)cc1,5.2,-5.4,?,110.9*,65.8,-5.3,-12.2
O=C(c1cccc(F)c1)N1CCCCN2[C@H](CO)[C@@H](c3ccc(/C=C/c4ccccc4)cc3)[C@@H]2C1,-7.2,-3.8,108.8*,100.2*,18.9,16.8,9.5
CCCC#Cc1ccc([C@H]2[C@H]3CN(CC4CC4)CCCCN3[C@H]2CO)cc1,-1.4,-34.4,48.0,nt,nt,nt,nt
CCCN(C)C[C@@H]1Oc2ncc(C#Cc3cccc(OC)c3)cc2C(=O)N([C@H](C)CO)C[C@@H]1C,28.4,-44.7,nt,nt,nt,nt,nt
Cc1cc(C(=O)Nc2cccc3c2O[C@@H](CN(C)Cc2ccc4c(c2)OCO4)[C@@H](C)CN([C@H](C)CO)C3=O)n(C)n1,-1.2,2.8,40.1,nt,nt,nt,nt
COC(=O)C[C@H]1C[C@@H]2c3cc(NS(=O)(=O)c4ccccc4)ccc3O[C@@H]2[C@@H](CO)O1,5.7,2.5,69.1,nt,nt,nt,nt
C[C@@H]1CN([C@@H](C)CO)S(=O)(=O)c2ccc(C#C[C@@H](C)O)cc2O[C@H]1CN(C)Cc1cccnc1,-6.3,-20.2,36.1,nt,nt,nt,nt
CCCN1[C@H](C(=O)NCC2CC2)[C@@H](CO)[C@@H]2Cn3c(ccc(-c4ccccc4)c3=O)[C@@H]21,-1.1,-4.4,43.7,nt,nt,nt,nt
CO[C@@H]1CC[C@H]2CCN(C)C(=O)[C@H](C)N(C)C(=O)c3cc(C#N)ccc3OC[C@H]1O2,0.1,nt,20.6,nt,nt,nt,nt
COc1ccc(NC(=O)N2CCCCN3[C@H](CO)[C@@H](c4ccc(C#CCC(C)C)cc4)[C@@H]3C2)cc1,-1.7,-69.4,105.2*,106.0*,55.8,38.8*,104.3*
